Measurements from PubChem BioAssay (EPA / NIEHS).
Calls of active or inactive are those of the source. Rule for the calls: active = hit-call score of the fitted dose curve at least 0.9, where 1 is the maximum; inactive = score below 0.9.

Test: ATG_M_61_CIS: Attagene CIS-FACTORIAL HepG2 Assay for M61 Transcription Factor (Internal Marker) (AID 2282937)
Conditions: HepG2 Attagene CIS-FACTORIAL M61 internal marker reporter; actives raise or lower the signal
Experimental: ATG_CIS is a cell-based, multiplexed-readout assay that uses HepG2, a human liver cell line, with measurements taken at 24 hours after chemical dosing in a 24-well plate.ATG_M_61_CIS is one of 52 assay component(s) measured or calculated from the ATG_CIS assay. It is designed to make measurements of mRNA induction, a form of inducible reporter, as detected with fluorescence intensity signals by Reverse transcription polymerase chain reaction (RT-PCR) and Capillary electrophoresis technology.Data from the assay component ATG_M_61_CIS was analyzed into 1 assay endpoint. This assay endpoint, ATG_M_61_CIS, was analyzed with bidirectional fitting relative to DMSO as the negative control and baseline of activity. Using a type of inducible reporter, measures of mRNA for gain or loss-of-signal activity can be used to understand the background control at the transcription factor-level as they relate to the gene . Furthermore, this assay endpoint can be referred to as a secondary readout, because this assay has produced multiple assay endpoints where this one serves a background control function. To generalize the intended target to other relatable targets, this assay endpoint is annotated to the background measurement intended target family, where the subfamily is internal marker.
Human liver HepG2 cells are transiently transfected with multiple reporter transcription units (MRTUs) in 6-well plates using FuGene 6 reagent (Roche; 3 ml FuGene/1 mg DNA). The MRTU constructs are regulated by a cis-regulating element (promoter). […] A major difference between the CIS and TRANS system is that in CIS activities of endogenous TFs are measured, whereas the TRANS assay evaluates changes in activities of exogenous, chimeric NR-Gal4 proteins. […] At the end of 24 hour incubation, total RNA was isolated using TriZol reagent (Invitrogen). The isolated RNA is then reverse-transcribed using oligo(dT) primer and Mo-MLV reverse transcriptase (Invitrogen) with DNAse I (Ambion) treatment for 30 min. The one-tenth of the produced cDNA was amplified by PCR using Taq DNA polymerase (Invitrogen) and two reporter sequence-specific primers. The PCR products were fluorescently labeled by primer extension with 6-arboxyfluorescein (6-FAM) 5'-labeled reporter sequence-specific primer (2 min at 95 C, 20 s at 68 C and 10 min at 72 C) and these products were digested with 5U of HpaI (New England Biolabs) for 2h at 37 C. The fragments were purified using Qiaquick PCR columns (Qiagen), analyzed on an ABI 3130xL genetic analyzer (Applied Biosystems) with peak positions identified by using a set of X-rhodamine (ROX)-labeled MapMarker1000 molecular weight standards (BioVentures). The raw capillary electrophoresis data was processed using Attagraph software (Attagene).

outcome, inactive:
C[C@H]1C[C@@H](O)CC(C)(C)C1
CCCCC1CCC(O)CC1 (stereo not given)
Nc1c(Cl)cc(Cl)cc1[N+](=O)[O-]
IC(I)I
C=Cc1ccncc1
C=CCOC(=O)CCCCCC
COc1ccc(N)c([N+](=O)[O-])c1
O=C(CS)OCCOC(=O)CS
C#CC(C)(O)CC(C)C (stereo not given)
C[C@@H]1CCN(C(=O)[C@H](CCCN=C(N)N)NS(=O)(=O)c2cccc3c2NC[C@H](C)C3)[C@@H](C(=O)O)C1
CC(=O)O[C@@H]1C[C@@H]2CC[C@@]1(C)C2(C)C
CCOC(=O)C(C#N)=C(c1ccccc1)c1ccccc1
CC1(C)CCC[C@]2(C)[C@H]3CCO[C@]3(C)CC[C@@H]12
CCCCC(CC)(CO)CO
NCCNc1cccc2ccccc12
CC(C)CCCCCCCCCCCCCCC(=O)O
O=C1c2ccccc2C(=O)c2c(O)ccc(O)c21
COC(=O)C=C(C)CCC=C(C)C
CCC(Cl)C(Cl)C(Cl)CC(Cl)C(Cl)C(C)Cl (stereo not given)
CCOC(=O)COC(=O)c1cc(Oc2ccc(C(F)(F)F)cc2Cl)ccc1[N+](=O)[O-]
OCC(O)c1ccccc1 (stereo not given)
N#Cc1cscn1
O=C1OC(=O)c2c(Cl)c(Cl)c(Cl)c(Cl)c21
Clc1ccc(C(c2ccccc2Cl)C(Cl)Cl)cc1 (stereo not given)
Cc1occc(=O)c1OC(=O)C(C)C
NCC1CCCC(CN)C1 (stereo not given)
CC(=O)NCCO
Cc1ncc[nH]1
CCCCCCCCCCCCN1CCCCCC1=O
COC(=O)c1ccc([N+](=O)[O-])cc1
C=COCCOCCOC=C
Cc1ccc2c(c1)C(=O)OC2=O
CC=Cc1ccc(OC)c(OC)c1
O=[N+]([O-])c1ccc(O)cc1C(F)(F)F
O=C(Nc1ccc([N+](=O)[O-])cc1)Nc1ccc([N+](=O)[O-])cc1 (tested in a mixture with another compound)
C=CCCC(=O)/C=C/C1C(C)=CCCC1(C)C (stereo not given)
O=C(c1ccccc1)C(O)c1ccccc1 (stereo not given)
CC(C)CC(C)CC(O)CC(C)C (stereo not given)
CC(C)=CCCC(C)CCOC=O (stereo not given)
CC1=CC[C@@]23C[C@@H]1C(C)(C)[C@@H]2CC[C@H]3C
